Reference: PubChem BioAssay AID524 (The Scripps Research Institute Molecular Screening Center, 2006)
About 95 (0.1%) of roughly 65,000 compounds were called active. This is one part of a sample in which actives are shown more often than they occur.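 The calls were made as follows: active = inhibition above the screen-wide mean inhibition plus 3 SD (cut at about 21% in these data); inactive = the rest.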

target: cAMP-dependent protein kinase catalytic subunit alpha (Homo sapiens) (UniProt P17612); experiment: PKA catalytic subunit kinase inhibition – biochemical, ATP-depletion luminescence, Kemptide substrate, primary screen (AID 524); details: PKA Kemptide phosphorylation, Kinase-Glo ATP luminescence; at 6 µM; hits give high values

Structure (SMILES)	inhibition
CCCc1cc(=O)n2[nH]c(SCc3ccccc3)nc2n1	5.4% (inactive)
Cc1ccc2c(c1)sc1ncc(NC(=O)c3ccccc3)c(=O)n12	-1.3% (inactive)
Cc1noc(C)c1C(=O)OCC(=O)/C=C1\N(C)c2ccccc2C1(C)C	6.8% (inactive)
O=C(NCCCNCc1ccccc1)c1ccc(/C=N/O)nc1	9.9% (inactive)
CC(=O)c1cc2c(cc1N)OCO2	1.2% (inactive)
COc1ccc2[nH]c(=O)c(CN(Cc3nnnn3CCc3ccccc3)CC3CCCO3)cc2c1 (stereo not drawn)	-2.5% (inactive)
N#C/C=C1\Sc2ccccc2C(=O)N1CC(=O)N1CCN(S(=O)(=O)c2ccccc2)CC1	6.8% (inactive)
CCC(=O)N1CCN=C1SCc1ccc(F)cc1	3.7% (inactive)
CCN(CC)CCN1C(=O)C(=O)/C(=C(/O)c2ccccc2)C1c1ccccc1F (stereo not drawn)	-5.4% (inactive)
CCOc1cc(/C=N/n2cnnc2)c(Br)cc1O	6.7% (inactive)
Cn1c(=NC(=O)CSCC(=O)N2CCOCC2)sc2ccccc21	7.1% (inactive)
COC(=O)c1nc(NC(=O)c2ccc(Cl)cc2)n[nH]1	5% (inactive)
O=P(c1cccs1)(c1cccs1)c1cccs1	3.3% (inactive)
CC(=O)Nc1ccc(S(=O)(=O)NCCc2ccccc2)cc1	2.1% (inactive)
Cc1cc(C)cc(NC(=O)N2CCC(NC(=O)c3ccc(F)cc3)CC2)c1	5.9% (inactive)
COc1cc(C2C3C(=O)N(c4ccccc4)C(=O)C3ON2c2ccccc2)ccc1O (stereo not drawn)	4.7% (inactive)
O=C(C1CCN(c2nnc(-n3cccc3)s2)CC1)N1CCc2ccccc2C1	-3.8% (inactive)
CC1=Nn2c(nnc2-c2ccccc2)SC1	4.2% (inactive)
COC(=O)C(C)N(C#N)c1nc(C)nc(C)n1 (stereo not drawn)	-1.3% (inactive)
CC(C)Cc1ccc(S(=O)(=O)N2CCN(C(=O)c3ccco3)CC2)cc1	7% (inactive)
O=C(Nc1ccc(S(=O)(=O)N2CCCC2)cc1Cl)C1=COCCO1	-4.1% (inactive)
O=C(Cn1nnc(-c2ccc(CN3CCOCC3)cc2)n1)NC1CCCCC1	10.1% (inactive)
Cc1ccc(S(=O)(=O)N2CCN(Cc3cccc(C)c3O)CC2)cc1	6.3% (inactive)
Cn1c(=NC(=O)c2cnccn2)sc2ccccc21	5% (inactive)
CCCNS(=O)(=O)c1ccc2c(c1)CCCN2C(C)=O	9.1% (inactive)
COc1cc2[nH]c(=S)n(Cc3ccc(C)o3)c(=O)c2cc1OC	1.2% (inactive)
CC(C)CNS(=O)(=O)c1ccc(OCC(=O)Nc2ccc3c(c2)OCO3)c(Cl)c1	4.9% (inactive)
CCc1cccc2c3c([nH]c12)C(CC)(CC(=O)O)OCC3 (stereo not drawn)	-6.8% (inactive)
